In PubChem BioAssay AID602261 (Sanford-Burnham Center for Chemical Genomics, 2012) one finds inhibition data, which are given here for 25 molecules.

The term inhibition denotes the relative decrease from the control value, in per cent.

Hit rate of the full screen: of about 360,000 compounds, about 2,400 (0.67%) were called active. For the sample, actives were picked, then their nearest neighbours and some compounds at random. Values without a mark were called inactive.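 How the source made its calls: active means compounds whose normalised, plate-corrected inhibition of enzyme fluorescence in the single-dose primary screen is 50% or more; inactive means the rest.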

The target in this test is Fatty acid synthase (Homo sapiens) (UniProt P49327). Nature of the test: inhibition of human FAS-TE enzyme activity – biochemical, fluorescence intensity, uHTS, primary screen (AID 602261).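 Further: 0% = DMSO with enzyme and 100% = substrate without enzyme.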 The conditions noted are these: recombinant FAS-TE, OMFH fluorogenic substrate, fluorescence endpoint; at 15 µM; stronger effect = higher value.
Sequence of Fatty acid synthase (Homo sapiens) (P49327 whole entry, looked up): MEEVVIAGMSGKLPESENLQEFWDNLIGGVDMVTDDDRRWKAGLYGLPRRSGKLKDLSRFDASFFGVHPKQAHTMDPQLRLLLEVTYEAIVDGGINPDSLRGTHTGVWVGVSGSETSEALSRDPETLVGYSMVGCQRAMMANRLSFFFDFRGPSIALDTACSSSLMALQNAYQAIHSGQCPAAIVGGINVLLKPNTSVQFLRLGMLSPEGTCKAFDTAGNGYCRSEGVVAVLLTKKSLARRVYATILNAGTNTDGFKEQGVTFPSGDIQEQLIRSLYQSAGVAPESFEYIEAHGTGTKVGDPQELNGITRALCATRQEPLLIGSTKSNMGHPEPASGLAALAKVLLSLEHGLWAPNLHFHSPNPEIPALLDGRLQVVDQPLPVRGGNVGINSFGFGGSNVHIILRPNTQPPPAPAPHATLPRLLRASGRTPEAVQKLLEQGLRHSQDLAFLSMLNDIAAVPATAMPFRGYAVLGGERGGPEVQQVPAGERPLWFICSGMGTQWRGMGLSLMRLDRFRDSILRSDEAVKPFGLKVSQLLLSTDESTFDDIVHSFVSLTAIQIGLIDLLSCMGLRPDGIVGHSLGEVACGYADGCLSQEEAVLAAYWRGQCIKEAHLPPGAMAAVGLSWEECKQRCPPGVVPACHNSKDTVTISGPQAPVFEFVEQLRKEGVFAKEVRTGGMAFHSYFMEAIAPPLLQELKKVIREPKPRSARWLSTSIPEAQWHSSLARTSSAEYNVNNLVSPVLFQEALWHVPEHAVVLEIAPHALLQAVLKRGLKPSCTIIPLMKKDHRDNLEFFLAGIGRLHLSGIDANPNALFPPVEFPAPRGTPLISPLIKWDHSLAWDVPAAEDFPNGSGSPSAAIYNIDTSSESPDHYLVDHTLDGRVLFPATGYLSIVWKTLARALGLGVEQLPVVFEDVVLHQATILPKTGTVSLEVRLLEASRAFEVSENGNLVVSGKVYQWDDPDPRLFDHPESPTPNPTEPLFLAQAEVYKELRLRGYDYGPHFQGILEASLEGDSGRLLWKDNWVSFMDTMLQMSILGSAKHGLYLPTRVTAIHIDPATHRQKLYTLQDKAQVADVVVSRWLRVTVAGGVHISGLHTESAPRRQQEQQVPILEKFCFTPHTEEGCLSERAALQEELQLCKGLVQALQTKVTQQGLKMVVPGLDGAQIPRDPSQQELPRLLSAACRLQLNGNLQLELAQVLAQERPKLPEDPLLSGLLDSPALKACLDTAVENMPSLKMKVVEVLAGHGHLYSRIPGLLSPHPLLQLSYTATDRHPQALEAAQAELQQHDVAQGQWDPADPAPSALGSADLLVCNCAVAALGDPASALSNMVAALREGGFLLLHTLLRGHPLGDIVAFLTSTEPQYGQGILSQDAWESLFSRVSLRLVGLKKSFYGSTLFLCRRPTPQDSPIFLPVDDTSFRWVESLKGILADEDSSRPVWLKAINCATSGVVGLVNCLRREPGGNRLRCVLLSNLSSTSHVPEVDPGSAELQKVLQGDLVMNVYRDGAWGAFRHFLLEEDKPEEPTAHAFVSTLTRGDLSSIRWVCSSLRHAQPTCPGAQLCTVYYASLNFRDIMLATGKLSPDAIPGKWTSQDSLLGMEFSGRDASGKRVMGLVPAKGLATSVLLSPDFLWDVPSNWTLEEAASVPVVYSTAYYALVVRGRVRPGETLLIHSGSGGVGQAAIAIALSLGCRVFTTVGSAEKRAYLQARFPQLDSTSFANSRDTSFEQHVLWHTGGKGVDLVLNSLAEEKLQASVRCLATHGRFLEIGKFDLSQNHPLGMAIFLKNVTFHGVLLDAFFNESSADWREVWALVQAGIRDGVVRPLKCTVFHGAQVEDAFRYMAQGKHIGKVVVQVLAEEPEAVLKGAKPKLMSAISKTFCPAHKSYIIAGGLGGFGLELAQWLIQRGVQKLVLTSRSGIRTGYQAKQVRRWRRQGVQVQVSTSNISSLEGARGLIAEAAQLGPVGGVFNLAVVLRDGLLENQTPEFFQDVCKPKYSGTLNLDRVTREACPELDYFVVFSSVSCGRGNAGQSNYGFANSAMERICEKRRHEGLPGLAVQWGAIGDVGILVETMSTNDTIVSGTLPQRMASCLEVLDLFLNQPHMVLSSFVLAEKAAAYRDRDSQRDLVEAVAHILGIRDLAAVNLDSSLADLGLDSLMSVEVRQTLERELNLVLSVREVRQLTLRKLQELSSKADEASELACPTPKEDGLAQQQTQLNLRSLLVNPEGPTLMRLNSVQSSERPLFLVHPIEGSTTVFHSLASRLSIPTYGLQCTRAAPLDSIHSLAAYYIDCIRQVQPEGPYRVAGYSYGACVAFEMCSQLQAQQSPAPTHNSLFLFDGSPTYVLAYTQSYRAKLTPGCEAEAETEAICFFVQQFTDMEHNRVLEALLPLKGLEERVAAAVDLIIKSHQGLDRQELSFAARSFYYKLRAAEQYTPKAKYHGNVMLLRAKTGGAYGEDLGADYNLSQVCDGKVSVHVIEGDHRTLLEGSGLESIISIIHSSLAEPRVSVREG
On to `COC(=O)CCCCC1=CCC2C(=O)C=C(O)C2C1` (stereo not given), for which the inhibition was -0.8%. For `Cc1noc(C)c1C(=O)NC(C)c1ccc2c(c1)OCO2` (stereo not given), the inhibition was -5.5%. Turning to `CC1(C)CC(=O)c2c(n(S(=O)(=O)c3ccccc3)c3ccc(NS(=O)(=O)c4ccccc4)cc23)C1`, the inhibition was 79.6% (active). As for `COc1ccc(CNC(=O)C[C@H]2C[C@H](C(=O)N3CCOCC3)[C@@]3(CCC4CCCC4)c4[nH]c5ccc(Cl)cc5c4CCN3C2=O)cc1OC`, the inhibition was 89% (active). For the molecule `Cc1ccc([C@@H]2CC(=O)[C@@H]3CN(S(=O)(=O)c4ccc(C)cc4)[C@H](c4ccccc4F)C[C@@H]3N2S(=O)(=O)c2ccc(Cl)cc2)cc1`, the inhibition is 12.3%. `CCCCOC(=O)CNc1nnc(SCC(=O)OCC)[nH]c1=O`: the inhibition was 50.2% (active). For `COc1ccc(SCc2noc(C(=O)NCC3CCCO3)c2C(=O)O)cc1` (stereo not given), the inhibition was -6.7%. Regarding `CCOC(=O)c1nn(-c2cccc(C)c2)cc1C(=O)c1ccccc1`, the inhibition is 17.5%. For `Cc1ccc(S(=O)(=O)Nc2ccc3c(c2)C(=O)N([C@H](C)CO)C[C@@H](C)[C@@H](CN(C)C(=O)Nc2cccc4ccccc24)O3)cc1`, the inhibition was -2.7%. Regarding `COc1ccc(CNC(=O)C(=O)NCC2OCCN2C(=O)c2ccc(OC)cc2)cc1` (stereo not given), the inhibition was -1.4%. Turning to `CCOC(=O)c1ccc(COC(=O)CCc2nc(-c3ccccc3)c(-c3ccccc3)o2)cc1`, the inhibition is 26.3%. On to `CC(C)(C)OC(=O)NCCCCCNC(=O)c1nc[nH]c1C(=O)NCc1ccccc1`, for which the inhibition was 8.2%. With `CC(C)CN(C(=O)CSc1ncnc2sccc12)C1CCS(=O)(=O)C1` (stereo not given), the inhibition was -7.9%. `Cc1cccc(N2CCC(NCc3c(C(=O)N4CCCCC4)nc4c(C)cccn34)CC2)c1`: the inhibition is -1.6%. Regarding `COc1ccc(C(=O)N(C)CC(O)c2ccccc2)cc1OC1CCN(C(C)=O)CC1` (stereo not given), the inhibition is 0.7%. Next, `COC(=O)CCC(=O)N1CCCC(CO)(Cc2ccccc2)C1` (stereo not given): -5.2%; `COc1ccc([N+](=O)[O-])cc1NC(=O)CC1SC(=Nc2cccc(C)c2C)N(/N=C(\C)c2ccc(C)cc2)C1=O` (stereo not given): 75.8% (active); `O=S(=O)(Nc1ccc(-n2cnnn2)cc1)c1ccc(Cl)cc1`: 2.4%. Then `CC(C)CNC(=O)COC(=O)/C=C/c1ccco1`, with -7.5%.

On to `COCCn1c(SCC(=O)Nc2cc(Cl)ccc2OC)nc2c(c1=O)SC(C)C2` (stereo not given), for which the inhibition was 20.2%. In the case of `CCCn1cc(S(=O)(=O)c2ccc(C)cc2)c(=O)c2cc(OCC)ccc21`, the inhibition was 9.4%. As to `COc1ccc(CN(C(=O)CSc2nnc(-c3ccc(OC)c(OC)c3)o2)c2ccc(F)cc2)cc1`, the inhibition was 45.7%. Take `COCCNc1nc2nonc2nc1N1CCCC1c1nccs1` (stereo not given): the inhibition is -8.3%. For the molecule `CCc1ccc(C(=O)OCC(=O)Nc2cccc(S(=O)(=O)NC3=NCCCCC3)c2)cc1`, the inhibition was 1.8%. For `O=C1OCCN1C(=O)[C@H]1[C@H](c2ccccc2)C(c2ccc(F)cc2)=NN1c1ccccc1`, the inhibition was 41.9%.
